Data reported in PubChem BioAssay (NCATS).
Results filed as inconclusive are left out. The source made the active and inactive calls. Calls follow the shape of the dose curve; as a rule, active = well fitted curve in the direction sought with a large enough effect; inconclusive = small, poorly fitted or top-dose-only effect, or another doubt; inactive = no such curve, though single readings can be large; an effect the other way counts as inactive or inconclusive.

Assays:
[1] = qHTS of pediatric cancer cell lines to identify multiple opportunities for drug repurposing: Primary screen for TC32 cells (AID 1347089); also: nearly all actives have a fitted effect of over 60% in size
In short: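 Measured quantity: luminescence from CellTiter-Glo, reflecting metabolically active TC32 cells following 48 h of compound. Curves came straight from multi-point titrations, with 8 or 11 points in primary and 11 in confirmatory screening.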

[2] = qHTS of pediatric cancer cell lines to identify multiple opportunities for drug repurposing: Primary screen for DAOY cells (AID 1347090); also: nearly all actives have a fitted effect of over 55% in size
In short: (§1)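 Eight- or eleven-point concentration series, 48 h treatment at 37 degrees C in growth media; readout CellTiter-Glo luminescence. Potency and efficacy were taken from the concentration-response curves.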

[3] = qHTS of pediatric cancer cell lines to identify multiple opportunities for drug repurposing: Primary screen for U-2 OS cells (AID 1347096); also: nearly all actives have a fitted effect of over 50% in size
In short: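 Cells (500-1,000/well) in growth media were settled 5 h at 37 degrees C, then given compounds for 48 h. Viability was read as CellTiter-Glo luminescence. Primary runs used MIPE at 11 points (0.78 nM-46 µM) and NPC at 8 points (0.59 nM-46 µM); follow-ups used 11 points.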

[4] = qHTS of pediatric cancer cell lines to identify multiple opportunities for drug repurposing: Primary screen for SK-N-SH cells (AID 1347098); also: nearly all actives have a fitted effect of over 65% in size
In short: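 Cells (500-1,000/well) rested 5 h, then received compounds for 48 h; metabolically active cells were measured by CellTiter-Glo luminescence. Final concentrations spanned up to 46 µM (MIPE, 11-point) or 0.59 nM-46 µM (NPC, 8-point) in primary screens, 11-point in follow-ups.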

[5] = qHTS of pediatric cancer cell lines to identify multiple opportunities for drug repurposing: Primary screen for SK-N-MC cells (AID 1347093)
In short: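 Metabolically active cells were quantified by ATP-dependent luminescence (CellTiter-Glo, 15 min at room temperature) following 48 h treatment. Cells had been plated at 500-1,000 per well and settled for 5 h beforehand.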

[6] = qHTS of pediatric cancer cell lines to identify multiple opportunities for drug repurposing: Primary screen for BT-37 cells (AID 1347094)
In short: (§2)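 Phenotypic viability qHTS, 48 h compound exposure, CellTiter-Glo luminescence read-out; multi-concentration dosing so that potency and efficacy derive directly from the primary screen's curves.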

[7] = qHTS of pediatric cancer cell lines to identify multiple opportunities for drug repurposing: Primary screen for Saos-2 cells (AID 1347097); also: nearly all actives have a fitted effect of over 40% in size
In short: as §2

[8] = qHTS of pediatric cancer cell lines to identify multiple opportunities for drug repurposing: Primary screen for A673 cells (AID 1347092); also: nearly all actives have a fitted effect of over 45% in size
In short: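 Cells are plated, rested 5 h, dosed by pintool, incubated 48 h, then lysed with CellTiter-Glo and read by luminescence. DMSO is the neutral control; bortezomib at 2.3 uM final is the positive control.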

[9] = qHTS of pediatric cancer cell lines to identify multiple opportunities for drug repurposing: Primary screen for NB-EBc1 cells (AID 1347095)
In short: as §2

[10] = qHTS of pediatric cancer cell lines to identify multiple opportunities for drug repurposing: Primary screen for SJ-GBM2 cells (AID 1347091)
In short: as §1

Measured: Potency
Potency is read from the fitted curve at half-maximal effect.

Fc1ccc(C(c2ccc(F)cc2)N2CCN(CC=Cc3ccccc3)CC2)cc1
inactive: [1] | [2] | [3] | [4]

CN(C)CCN(C)C(=O)c1ccc(NC(=O)Nc2ccc(-c3nc(N4CCOCC4)c4ccn(CC(F)(F)F)c4n3)cc2)cc1
active: [1] 0.147 µM | [2] 1.48 µM | [5] 0.0264 µM | [6] 0.0485 µM | [3] 4.69 µM | [7] 0.418 µM | [4] 7.64 µM

CO[C@H]1/C=C\O[C@@]2(C)Oc3c(C)c(O)c4c(O)c(c5c(nc6cc(C)ccn65)c4c3C2=O)NC(=O)C(C)=CC=C[C@H](C)[C@H](O)[C@@H](C)[C@@H](O)[C@@H](C)[C@H](OC(C)=O)[C@H]1C
inactive: [1] | [2] | [8] | [6] | [4]

OC(c1cc(C(F)(F)F)nc2c(C(F)(F)F)cccc12)C1CCCCN1 (stereo not given)
active: [8] 18.7 µM | [4] 34.1 µM
inactive: [1] | [2] | [9]

COc1ccc2nc3cc(Cl)ccc3c(Nc3cc(CN4CCCC4)c(O)c(CN4CCCC4)c3)c2n1
inactive: [1] | [2] | [3] | [7]

CCNC(=O)[C@H]1O[C@@H](n2cnc3c(N)nc(NCCc4ccc(CCC(=O)O)cc4)nc32)[C@H](O)[C@H]1O
inactive: [1] | [2] | [5] | [6] | [3] | [4]

CCC(c1ccc(O)cc1)C(CC)c1ccc(O)cc1 (stereo not given)
active: [2] 0.59 µM | [5] 1.05 µM
inactive: [1] | [4]

C[C@H](CCC(=O)O)[C@H]1CC[C@H]2[C@H]3[C@@H](CC[C@]12C)[C@@]1(C)CC[C@@H](O)C[C@H]1C[C@@H]3O
active: [6] 27.3 µM | [9] 14.8 µM
inactive: [1] | [2] | [3] | [7] | [4]

O=C(c1ccc(F)c(F)c1Nc1ccc(I)cc1F)N1CC(O)([C@H]2CCCCN2)C1
active: [10] 4.69 µM | [8] 0.0235 µM | [5] 1.48 µM | [6] 1.09 µM | [9] 1.66 µM | [3] 14.8 µM | [7] 1.87 µM | [4] 6.07 µM
inactive: [1]

C=C1c2cccc(O)c2C(O)=C2C(=O)[C@@]3(O)C(O)=C(C(N)=O)C(=O)[C@@H](N(C)C)[C@@H]3[C@@H](O)[C@H]12
active: [8] 23.5 µM
inactive: [1] | [10]

N#CC1(c2cccc(C(=O)Nc3cc(Oc4ccc5nc(NC(=O)C6CC6)sc5n4)ccc3F)c2Cl)CC1
inactive: [1] | [10]

CC(C)(O)CC(=O)NCCn1ccc2ncnc(Nc3ccc(Oc4cccc(C(F)(F)F)c4)c(Cl)c3)c21
active: [2] 0.469 µM | [8] 0.372 µM | [6] 24.3 µM | [4] 1.21 µM
inactive: [1]

CC1=C(C(=O)Nc2cc3cn[nH]c3cc2F)C(c2ccc(C(F)(F)F)cc2)CC(=O)N1 (stereo not given)
inactive: [1] | [2] | [6] | [3]

C=CC[N+]1([C@H]2C[C@H]3[C@@H]4CC[C@H]5C[C@H](O)[C@@H](N6CCOCC6)C[C@]5(C)[C@@H]4CC[C@]3(C)[C@H]2OC(C)=O)CCCC1
not listed: [8] | [10]
inactive: all other assays above

CCC(=O)OCC(=O)[C@@]1(OC(=O)CC)[C@@H](C)C[C@@H]2[C@H]3CCC4=CC(=O)C=C[C@]4(C)[C@@]3(F)[C@@H](O)C[C@@]21C
inactive: [1] | [9] | [3]
active: [2] 1.18 µM | [8] 1.87 µM | [7] 0.187 µM

C[C@@H]1CCO[C@H]2Cn3cc(C(=O)NCc4ccc(F)cc4F)c(=O)c(O)c3C(=O)N12
inactive: [1] | [2] | [8] | [4]

Nc1ncnc2c1c(-c1cccc(OCc3ccccc3)c1)cn2C1CC(CN2CCC2)C1 (stereo not given)
active: [1] 9.3 µM | [9] 10.5 µM
inactive: [2] | [6] | [3]

COc1cc(C=CC(=O)O)ccc1O
not listed: [5] | [10]
inactive: all other assays above

C[C@]12C=CC(=O)C=C1CC[C@@H]1[C@@H]2[C@@H](O)C[C@@]2(C)[C@@H]1CC[C@]2(O)C(=O)CO
active: [5] 29.6 µM | [9] 14.8 µM
inactive: [1] | [2] | [3] | [7]

CCCCN(CCCC)CC(O)c1cc(Cl)cc2c1-c1ccc(Cl)cc1C2=Cc1ccc(Cl)cc1 (stereo not given)
not listed: [5] | [10]
inactive: all other assays above

Cc1c(-c2cccc3c(CCCOc4cccc5ccccc45)c(C(=O)O)n(Cc4cccnc4)c23)c(COc2ccc(N3CCN([S+](=O)([O-])N(C)C)CC3)cc2)nn1C
active: [2] 23.5 µM | [8] 23.5 µM | [5] 10.5 µM
inactive: [1] | [3] | [4]

COc1nccc(-c2c(-c3ccc(F)cc3)ncn2C2CCNCC2)n1
inactive: [1] | [2] | [5] | [9] | [3] | [4]

NCc1c[nH]c(=S)n1[C@H]1CCc2c(F)cc(F)cc2C1
inactive: [1] | [3]
active: [10] 26.4 µM | [8] 18.7 µM | [5] 10.5 µM | [6] 30.6 µM | [9] 23.5 µM | [7] 18.7 µM

CN(CC=CC#CC(C)(C)C)Cc1cccc2ccccc12
inactive: [1] | [2] | [6] | [3] | [7] | [4]

COc1ccc(CCN(C)CCCOc2ccc(S(=O)(=O)c3[nH]c4ccccc4c3C(C)C)cc2)cc1OC
active: [6] 19.3 µM
inactive: [1] | [2]

C[C@@H]1O[C@@H](O[C@H]2CC[C@@]3(C)[C@H](CC[C@@H]4[C@H]3C[C@@H](O)[C@]3(C)[C@@H](C5=CC(=O)OC5)CC[C@]43O)C2)C[C@H](O)[C@@H]1O[C@H]1C[C@H](O)[C@H](O[C@H]2C[C@H](O)[C@@H](O)[C@@H](C)O2)[C@H](C)O1 (stereo in doubt)
active: [1] 0.38 µM | [10] 0.121 µM | [8] 0.171 µM | [5] 0.108 µM | [6] 0.112 µM | [9] 0.303 µM | [3] 0.34 µM | [7] 0.679 µM | [4] 0.555 µM

COc1ccc(-c2cc3nccn3c(Nc3ncccc3C(N)=O)n2)cc1OC
inactive: [1]
active: [10] 1.18 µM | [8] 1.48 µM | [5] 1.66 µM | [9] 2.64 µM | [7] 1.05 µM

CN1CC(=O)NC1=NC(=O)Nc1cccc(Cl)c1
active: [9] 20.9 µM | [4] 8.57 µM
inactive: [1] | [10] | [8] | [6] | [3]

CC(C)(C)c1[nH]cnc1C=c1[nH]c(=O)c(=Cc2ccccc2)[nH]c1=O
active: [1] 0.0068 µM | [10] 0.001 µM | [8] 0.001 µM | [5] 0.001 µM | [9] 0.001 µM | [3] 42.9 µM | [7] 0.136 µM

NS(=O)(=O)c1ccc(Nc2nc(OCC3CCCCC3)c3[nH]cnc3n2)cc1
inactive: [1]
active: [10] 26.4 µM | [8] 23.5 µM | [5] 6.62 µM | [7] 16.6 µM

COc1cc([C@@H]2c3cc4c(cc3[C@@H](O[C@@H]3O[C@@H]5CO[C@@H](C)O[C@@H]5[C@H](O)[C@@H]3O)[C@H]3COC(=O)[C@H]23)OCO4)cc(OC)c1O
active: [1] 1.04 µM | [10] 0.59 µM | [8] 1.48 µM | [5] 0.469 µM | [6] 0.485 µM | [9] 0.187 µM | [7] 3.32 µM

CC1(C)[C@H]2CC[C@]3(C)[C@@H](C(=O)C=C4[C@@H]5C[C@@](C)(C(=O)O)CC[C@]5(C)CC[C@]43C)[C@@]2(C)CC[C@@H]1O
not listed: [2] | [5] | [9]
inactive: all other assays above

CC[C@@H]([C@H](C)O)n1ncn(-c2ccc(N3CCN(c4ccc(OCC5CO[C@@](Cn6cncn6)(c6ccc(F)cc6F)C5)cc4)CC3)cc2)c1=O (stereo not given in full)
inactive: [1] | [3] | [4]
active: [10] 18.7 µM | [8] 18.7 µM | [5] 16.6 µM | [9] 20.9 µM | [7] 26.4 µM

Cc1c(C(=O)Nc2ccc(N3C[C@@H](C)O[C@@H](C)C3)nc2)cccc1-c1ccc(OC(F)(F)F)cc1
inactive: [1]
active: [10] 18.7 µM | [8] 7.43 µM | [5] 16.6 µM | [9] 14.8 µM | [4] 3.41 µM

Cc1ccccc1C(=O)c1ccc(Nc2ccc(Br)cc2N)cc1Cl
active: [10] 23.5 µM | [8] 18.7 µM | [5] 16.6 µM | [7] 18.7 µM
inactive: [1] | [4]

Cc1cccc(-c2[nH]c(C(C)(C)C)nc2-c2ccc3c(c2)OCO3)n1
active: [1] 8.29 µM | [10] 4.69 µM | [8] 4.69 µM | [5] 2.96 µM | [6] 6.11 µM | [7] 0.418 µM | [4] 30.4 µM

CCNC(=O)CCCC=CC[C@@H]1[C@H](C=CC(O)CCc2ccccc2)[C@@H](O)C[C@@H]1O (stereo not given in full)
not listed: [2] | [4] | [6]
inactive: all other assays above

CCCCOCCOc1nc(-c2ccc(C(=O)O)c(F)c2)sc1C
active: [4] 6.81 µM
not listed: [2] | [5] | [6]
inactive: all other assays above

CC=C(C(=CC)c1ccc(O)cc1)c1ccc(O)cc1
inactive: [1]
active: [10] 20.9 µM | [8] 23.5 µM | [5] 11.8 µM | [7] 18.7 µM

CC(C)C[C@@H](C(=O)N[C@H](C(=O)OC1CCCC1)c1ccccc1)[C@H](O)C(=O)NO
active: [10] 20.9 µM | [8] 14.8 µM | [5] 18.7 µM | [6] 24.3 µM | [9] 18.7 µM | [7] 16.6 µM
inactive: [1]
